# In the supplement of paper PMC10515830:
# Counter-ions that a name gives are not always drawn.
# How the values were obtained:
# Conditions in all cases: 10 µM; exposure time 6 h
# [1] = tested on: Danio rerio larvae (5 dpf); experiment: difference in excitability vs DMSO (percentage points); higher = more excitable than DMSO
# Summary of the method: (§1)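 Library compounds were tested at 10 µM final in 100 µL egg water on wild-type 5 dpf zebrafish larvae in 96-well plates for 6 h, with 48 larvae per compound. After 3 h, plates at 28.5 ℃ were imaged every 6 s during a 3-h run of moving lines and 100 ms, 400Hz tones. Behaviours were quantified by Z-LaP Tracker and reported as the compound mean less the vehicle control mean, in percentage points.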
# [2] = tested on: Danio rerio larvae (5 dpf); experiment: difference in startle response vs DMSO (percentage points); higher = stronger startle than DMSO
# Summary of the method: as §1
# [3] = tested on: Danio rerio larvae (5 dpf); experiment: difference in activity during first hour vs DMSO (percentage points); higher = more activity than DMSO
# Summary of the method: as §1
# [4] = tested on: Danio rerio larvae (5 dpf); experiment: difference in habituation to acoustic stimuli vs DMSO (percentage points); higher = more habituation than DMSO
# Summary of the method: as §1
# [5] = tested on: Danio rerio larvae (5 dpf); experiment: difference in combined optomotor response to red, green and blue moving lines vs DMSO (percentage points); higher = stronger optomotor response than DMSO
# Summary of the method: as §1
Structure (SMILES),difference in excitability [1],difference in startle response [2],difference in activity during first hour [3],difference in habituation to acoustic stimuli [4],difference [5]
COc1ccc2c(c1)[C@]13CCCC[C@@H]1[C@H](C2)N(C)CC3 [Dextromethorphan (hydrobromide hydrate)],18.6,1.65,-16,-4.55,-8.83
CN1[C@@H]2CC[C@H]1C[C@@H](OC(=O)C(CO)c1ccccc1)C2 (stereo not given in full) [Atropine],-7.7,-5.16,-10.3,-0.323,-1.56
COc1ccc(C(CN(C)C)C2(O)CCCCC2)cc1 (stereo not given) [Venlafaxine (hydrochloride)],16.6,-10.3,-21.1,-5.65,-7.48
C=C1C[C@@H]2[C@H](CC[C@]3(C)C(=O)CC[C@@H]23)[C@@]2(C)C=CC(=O)C=C12 [Exemestane],14.1,0.844,-8.29,-0.126,3.59
O=[N+]([O-])O[C@H]1CO[C@H]2[C@@H]1OC[C@H]2O[N+](=O)[O-] [Isosorbide Dinitrate],5.95,10.4,2.6,1.13,5
CC[C@@H](C(N)=O)N1CCCC1=O [Levetiracetam],1.51,0.691,2.97,4.14,4.89
C#CCN(C)[C@H](C)Cc1ccccc1 [R-(-)-Deprenyl (hydrochloride)],-5.66,-0.482,-5.84,6.14,1.17
ClC1C(Cl)C(Cl)C(Cl)C(Cl)C1Cl (stereo not given) [γ-Lindane],7.5,11.9,1.64,-7.56,-16.7
C[N+]1(C)[C@@H]2C[C@@H](OC(=O)[C@H](CO)c3ccccc3)C[C@H]1[C@@H]1O[C@@H]12 [Methylscopolamine (bromide)],-2.02,0.0162,-10,-2.49,0.657
CCN(C)C(=O)Oc1cccc([C@H](C)N(C)C)c1 [Rivastigmine (tartrate)],0.964,4.99,-2.5,-3.03,5.01
COc1cc2c(cc1OC)C1CC(=O)C(CC(C)C)CN1CC2 (stereo not given) [Tetrabenazine],25.1,3.39,9.5,-2.68,-3.98
CC(N)Cc1ccc(O)cc1 (stereo not given) [4-hydroxy Amphetamine (hydrochloride)],2.21,-1.49,5.37,0.612,-2.78
C[N@+]1(CC2CC2)CC[C@]23c4c5ccc(O)c4O[C@H]2C(=O)CC[C@@]3(O)[C@H]1C5 [Methylnaltrexone (bromide)],3.91,-0.955,8.76,7.78,-7.48
O=C1CC[C@@]2(O)[C@H]3Cc4ccc(O)c5c4[C@@]2(CCN3CC2CC2)[C@H]1O5 [Naltrexone (hydrochloride)],12.7,5.18,13.3,2.13,7.87
CN(C)C(=O)Oc1cccc([N+](C)(C)C)c1 [Neostigmine (methyl sulfate)],-10.3,0.754,11.2,5.23,17
CC(C)N(CCC(C(N)=O)(c1ccccc1)c1ccccn1)C(C)C (stereo not given) [Disopyramide],5.49,-1.52,13.6,4.14,9.12
CC1=C[C@]23C(=O)[C@@H](C=C(CO)[C@@H](O)[C@]2(O)[C@H]1O)[C@H]1[C@@H](C[C@H]3C)C1(C)C [Ingenol],8.75,2.54,-2.63,4.35,-0.622
Cn1c(CCCC(=O)O)nc2cc(N(CCCl)CCCl)ccc21 [Bendamustine (hydrochloride)],1.71,-1.73,2,-3.41,-1.37
O=c1[nH]c2ccccc2n1C1CCN(CCCC(c2ccc(F)cc2)c2ccc(F)cc2)CC1 [Pimozide],-5.57,7.75,-5.44,-11,-13.5
COc1cc([C@@H]2c3cc4c(cc3[C@H](O)[C@H]3COC(=O)[C@H]23)OCO4)cc(OC)c1OC [Podophyllotoxin],12.7,-7.15,-1.85,2.01,7.28
O=C(O[C@H]1C[C@H]2CC[C@@H](C1)[N+]21CCCC1)C(O)(c1ccccc1)c1ccccc1 [Trospium (chloride)],-11.2,-0.27,1.73,-0.832,-4.92
C=CCN1CC[C@]23c4c5ccc(O)c4O[C@H]2[C@@H](OCCOCCOCCOCCOCCOCCOCCOC)CC[C@@]3(O)[C@H]1C5 [Naloxegol (oxalate)],3.05,1.93,7.65,5.19,-4.82
C[N+]1(C)CCCC(OC(=O)C(O)(c2ccccc2)c2ccccc2)C1 (stereo not given) [Mepenzolate (bromide)],0.196,-4.42,2.16,-0.492,-1.25
CC(=O)O[C@H]1C[C@@H]2CC[C@@H]3[C@H](CC[C@@]4(C)[C@H]3C[C@H]([N+]3(C)CCCCC3)[C@@H]4OC(C)=O)[C@@]2(C)C[C@@H]1[N+]1(C)CCCCC1 [Pancuronium (bromide hydrate)],15.9,4.02,-3.48,-0.432,5.41
O=P1(NCCCl)OCCCN1CCCl (stereo not given) [Ifosfamide],10,-6.24,-5.39,2.26,2.77
